Measurements: PubChem BioAssay (EPA / NIEHS)
Active and inactive are the calls of the source. Rule for the calls: active = hit-call score of the fitted dose curve at least 0.9, where 1 is the maximum; inactive = score below 0.9.

Columns and labels:
[1] = read-out: growth arrest and DNA damage 45 (GADD45A), GADD45A (gene 1647); assay: LTEA_HepaRG_GADD45A: Life Technologies and Expression Analysis (LTEA) Assay for growth arrest and DNA damage 45 (GADD45A) using HepaRG (AID 2283458); conditions: mRNA level, 48 h; actives raise or lower the signal
Summary of the method: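 Differentiated HepaRG cells exposed 48 h in serum-free induction medium to 8 concentrations, top 100 uM in half-log steps, 0.5% DMSO. GADD45A mRNA quantified by qRT-PCR, normalized to ACTB, GAPDH and POLR2A; bidirectional fit versus DMSO.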

[2] = read-out: Forkhead box O3 (FOXO3), FOXO3 (gene 2309); assay: LTEA_HepaRG_FOXO3: Life Technologies and Expression Analysis (LTEA) Assay for Forkhead box O3 (FOXO3) using HepaRG (AID 2283459); conditions: mRNA level, 48 h; actives raise or lower the signal
Summary of the method: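 Differentiated human HepaRG cells, 48 h post-plating, exposed in duplicate for 48 h in serum-free induction medium; 8-point half-log series from 100 uM in 0.5% DMSO. FOXO3 mRNA by TaqMan qRT-PCR, normalized to ACTB/GAPDH/POLR2A; bidirectional fit versus DMSO.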

[3] = read-out: ABC Transporter (ABCB1), ABCB1 (gene 5243); assay: LTEA_HepaRG_ABCB1: Life Technologies and Expression Analysis (LTEA) Assay for ABC Transporter (ABCB1) using HepaRG (AID 2283460); conditions: mRNA level, 48 h; actives raise or lower the signal
Summary of the method: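 HepaRG cells exposed in duplicate for 48 h in serum-free induction medium to eight half-log concentrations up to 100 uM in 0.5% DMSO. ABCB1 mRNA quantified by qRT-PCR, normalised to ACTB, GAPDH and POLR2A; fitted bidirectionally versus DMSO.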

[4] = read-out: growth arrest and DNA damage 45 (GADD45B), GADD45B (gene 4616); assay: LTEA_HepaRG_GADD45B: Life Technologies and Expression Analysis (LTEA) Assay for growth arrest and DNA damage 45 (GADD45B) using HepaRG (AID 2283461); conditions: mRNA level, 48 h; actives raise or lower the signal
Summary of the method: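 Values are bidirectional concentration-response fits against 0.5% DMSO controls. Underlying data: qRT-PCR mRNA levels in human HepaRG liver cells treated 48 h in serum-free induction medium, eight concentrations topping at 100 uM.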

[5] = read-out: ABC Transporter (ABCB11), ABCB11 (gene 8647); assay: LTEA_HepaRG_ABCB11: Life Technologies and Expression Analysis (LTEA) Assay for ABC Transporter (ABCB11) using HepaRG (AID 2283463); conditions: mRNA level, 48 h; actives raise or lower the signal
Summary of the method: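 Differentiated human HepaRG cells in serum-free induction medium, dosed in duplicate for 48 h. Eight-point half-log series from 100 uM in 0.5% DMSO; ABCB11 mRNA by qRT-PCR, normalized to ACTB, GAPDH, POLR2A, fitted bidirectionally versus DMSO.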

[6] = read-out: ABC Transporter (ABCC2), ABCC2 (gene 1244); assay: LTEA_HepaRG_ABCC2: Life Technologies and Expression Analysis (LTEA) Assay for ABC Transporter (ABCC2) using HepaRG (AID 2283464); conditions: mRNA level, 48 h; actives raise or lower the signal
Summary of the method: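 Gene expression of ABCC2 was determined by qRT-PCR in HepaRG cells exposed 48 h to chemicals (highest 100 uM, half-log dilutions). Activity was fitted in both directions relative to 0.5% DMSO vehicle.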

[7] = read-out: Broad substrate specificity ATP-binding cassette transporter ABCG2 (Homo sapiens) (UniProt Q9UNQ0); assay: LTEA_HepaRG_ABCG2: Life Technologies and Expression Analysis (LTEA) Assay for ABC Transporter (ABCG2) using HepaRG (AID 2283465); conditions: mRNA level, 48 h; actives raise or lower the signal
Summary of the method: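 Differentiated HepaRG cells were exposed for 48 h in serum-free induction medium to 8 half-log concentrations, top 100 uM, in 0.5% DMSO. ABCG2 mRNA was measured by qRT-PCR, normalized to ACTB, GAPDH and POLR2A, with bidirectional fitting versus DMSO.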

[8] = read-out: ATP-citrate lyase (ACLY), ACLY (gene 47); assay: LTEA_HepaRG_ACLY: Life Technologies and Expression Analysis (LTEA) Assay for ATP-citrate lyase (ACLY) using HepaRG (AID 2283466); conditions: mRNA level, 48 h; actives raise or lower the signal
Summary of the method: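 Differentiated HepaRG cells exposed 48 h in serum-free induction medium to eight half-log concentrations up to 100 uM in 0.5% DMSO, duplicates. Transcript measured by Fluidigm TaqMan qRT-PCR, normalized to ACTB, GAPDH, POLR2A; bidirectional fit versus DMSO.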

[9] = read-out: Peroxisomal acyl-coenzyme A oxidase 1 (ACOX1) gene, ACOX1 (gene 51); assay: LTEA_HepaRG_ACOX1: Life Technologies and Expression Analysis (LTEA) Assay for Peroxisomal acyl-coenzyme A oxidase 1 (ACOX1) gene using HepaRG (AID 2283467); conditions: mRNA level, 48 h; actives raise or lower the signal
Summary of the method: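 HepaRG cells, plated 48 h then switched to serum-free induction medium, were exposed in duplicate for 48 h to 8-point half-log concentrations up to 100 uM in 0.5% DMSO. ACOX1 mRNA was measured by qRT-PCR, normalized to ACTB/GAPDH/POLR2A, and fitted bidirectionally versus DMSO.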

[10] = read-out: Alkaline Phosphatase, Placental (ALPP) gene, ALPP (gene 250); assay: LTEA_HepaRG_ALPP: Life Technologies and Expression Analysis (LTEA) Assay for Alkaline Phosphatase, Placental (ALPP) gene using HepaRG (AID 2283468); conditions: mRNA level, 48 h; actives raise or lower the signal
Summary of the method: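 Expression of ALPP was quantified by qRT-PCR against three housekeeping genes in human HepaRG cultures treated for 48 h with an eight-point concentration series up to 100 uM. Activity in either direction was fitted relative to 0.5% DMSO.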

[11] = read-out: Bcl-2 (BAX) gene, BAX (gene 581); assay: LTEA_HepaRG_BAX: Life Technologies and Expression Analysis (LTEA) Assay for Bcl-2 (BAX) gene using HepaRG (AID 2283470); conditions: mRNA level, 48 h; actives raise or lower the signal
Summary of the method: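 Differentiated HepaRG cells exposed 48 h in serum-free induction medium, eight half-log concentrations from 100 uM, in duplicate, 0.5% DMSO vehicle. BAX mRNA by TaqMan qRT-PCR, normalised to ACTB, GAPDH and POLR2A.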

[12] = read-out: adenosine kinase (ADK) gene, ADK (gene 132); assay: LTEA_HepaRG_ADK: Life Technologies and Expression Analysis (LTEA) Assay for adenosine kinase (ADK) gene using HepaRG (AID 2283471); conditions: mRNA level, 48 h; actives raise or lower the signal
Summary of the method: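 Following 48 h exposure of HepaRG cells in 0.5% DMSO (top concentration 100 uM, duplicate wells), ADK mRNA induction or suppression was measured by qRT-PCR, normalised to ACTB/GAPDH/POLR2A, and fitted bidirectionally relative to vehicle.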

[13] = read-out: Alpha-fetoprotein (AFP) gene, AFP (gene 174); assay: LTEA_HepaRG_AFP: Life Technologies and Expression Analysis (LTEA) Assay for Alpha-fetoprotein (AFP) gene using HepaRG (AID 2283472); conditions: mRNA level, 48 h; actives raise or lower the signal
Summary of the method: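 Differentiated human HepaRG cells exposed 48 h in serum-free induction medium, 8-point half-log series from 100 uM in 0.5% DMSO, duplicate. AFP mRNA by qRT-PCR, normalized to ACTB, GAPDH, POLR2A; bidirectional fit vs DMSO.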

[14] = read-out: BCL2L11 (gene 10018); assay: LTEA_HepaRG_BCL2L11: Life Technologies and Expression Analysis (LTEA) Assay for Bcl-2 (BCL2L11) gene using HepaRG (AID 2283473); conditions: mRNA level, 48 h; actives raise or lower the signal
Summary of the method: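 Cells were plated, cultured 48 h, switched to serum-free induction medium, then dosed in duplicate for 48 h at eight half-log concentrations up to 100 uM. Lysates underwent RNA isolation and TaqMan qRT-PCR; gain or loss versus DMSO was fitted.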

[15] = read-out: Apolipoprotein A-V (APOA5) gene, APOA5 (gene 116519); assay: LTEA_HepaRG_APOA5: Life Technologies and Expression Analysis (LTEA) Assay for Apolipoprotein A-V (APOA5) gene using HepaRG (AID 2283474); conditions: mRNA level, 48 h; actives raise or lower the signal
Summary of the method: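 Human liver HepaRG cells are treated 48 h with test chemicals (100 uM top, half-log dilutions, 0.5% DMSO). APOA5 mRNA induction or loss is measured by qRT-PCR relative to vehicle.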

[16] = read-out: Apoptosis regulator Bcl-2 (Homo sapiens) (UniProt P10415); assay: LTEA_HepaRG_BCL2: Life Technologies and Expression Analysis (LTEA) Assay for Bcl-2 gene using HepaRG (AID 2283475); conditions: mRNA level, 48 h; actives raise or lower the signal
Summary of the method: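 Differentiated human HepaRG cells in serum-free induction medium exposed 48 h, in duplicate, to 8-point half-log series from 100 uM in 0.5% DMSO. BCL2 mRNA by qRT-PCR (TaqMan/Fluidigm), normalized to ACTB, GAPDH, POLR2A; bidirectional fit against DMSO.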

[17] = read-out: Bcl-2 (BID) gene, BID (gene 637); assay: LTEA_HepaRG_BID: Life Technologies and Expression Analysis (LTEA) Assay for Bcl-2 (BID) gene using HepaRG (AID 2283476); conditions: mRNA level, 48 h; actives raise or lower the signal
Summary of the method: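 Gene expression by qRT-PCR in HepaRG cells after 48 h exposure, duplicate wells, eight half-log concentrations topping at 100 uM in 0.5% DMSO. Normalized to ACTB, GAPDH, POLR2A; bidirectional fitting relative to DMSO.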

[18] = CEETOX_H295R_TESTO: CeeTox H295R High-throughput Steroidogenesis Assay for Testosterone (TESTO) (AID 2283457); conditions: actives raise or lower the signal
Summary of the method: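 Testosterone synthesis is assessed in human adrenocortical H295R cells after 48 h of chemical exposure, using HPLC-MS/MS of extracted medium. Activity is fitted in both directions against DMSO control.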

[19] = read-out: ABC Transporter (ABCC3), ABCC3 (gene 8714); assay: LTEA_HepaRG_ABCC3: Life Technologies and Expression Analysis (LTEA) Assay for ABC Transporter (ABCC3) using HepaRG (AID 2283462); conditions: mRNA level, 48 h; actives raise or lower the signal
Summary of the method: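 Differentiated HepaRG liver cells receive test chemicals at eight concentrations (max 100 uM) for 48 h. Expression of ABCC3 is quantified by qRT-PCR against ACTB, GAPDH and POLR2A, and activity is fitted in both directions against the DMSO control.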

[20] = read-out: Bcl-2 (BAD) gene, BAD (gene 572); assay: LTEA_HepaRG_BAD: Life Technologies and Expression Analysis (LTEA) Assay for Bcl-2 (BAD) gene using HepaRG (AID 2283469); conditions: mRNA level, 48 h; actives raise or lower the signal
Summary of the method: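 Differentiated HepaRG cells were exposed in duplicate in 0.5% DMSO for 48 h to eight-point half-log concentrations up to 100 uM. BAD mRNA was measured by Fluidigm TaqMan qRT-PCR, normalized to ACTB, GAPDH and POLR2A, and fitted bidirectionally against DMSO.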

Measured: AC50

Broad substrate specificity ATP-binding cassette transporter ABCG2 (Homo sapiens), sequence (Q9UNQ0 whole entry, looked up): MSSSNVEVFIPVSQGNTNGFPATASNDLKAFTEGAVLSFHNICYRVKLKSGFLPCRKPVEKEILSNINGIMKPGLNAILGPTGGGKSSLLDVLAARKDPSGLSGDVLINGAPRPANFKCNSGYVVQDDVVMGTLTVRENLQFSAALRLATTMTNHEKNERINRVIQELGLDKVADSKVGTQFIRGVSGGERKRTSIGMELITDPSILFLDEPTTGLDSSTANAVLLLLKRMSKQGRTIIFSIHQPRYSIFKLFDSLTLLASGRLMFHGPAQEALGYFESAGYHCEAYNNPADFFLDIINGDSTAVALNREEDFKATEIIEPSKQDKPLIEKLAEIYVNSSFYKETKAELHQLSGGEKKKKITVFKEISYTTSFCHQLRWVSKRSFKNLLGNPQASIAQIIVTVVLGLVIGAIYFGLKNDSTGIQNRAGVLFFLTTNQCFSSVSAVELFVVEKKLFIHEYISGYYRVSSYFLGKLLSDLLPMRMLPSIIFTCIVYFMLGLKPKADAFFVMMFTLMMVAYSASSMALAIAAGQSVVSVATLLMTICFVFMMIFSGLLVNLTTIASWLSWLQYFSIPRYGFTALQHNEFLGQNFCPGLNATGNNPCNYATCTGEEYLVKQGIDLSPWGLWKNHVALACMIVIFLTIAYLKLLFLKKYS
Apoptosis regulator Bcl-2 (Homo sapiens), sequence (P10415 whole entry, looked up): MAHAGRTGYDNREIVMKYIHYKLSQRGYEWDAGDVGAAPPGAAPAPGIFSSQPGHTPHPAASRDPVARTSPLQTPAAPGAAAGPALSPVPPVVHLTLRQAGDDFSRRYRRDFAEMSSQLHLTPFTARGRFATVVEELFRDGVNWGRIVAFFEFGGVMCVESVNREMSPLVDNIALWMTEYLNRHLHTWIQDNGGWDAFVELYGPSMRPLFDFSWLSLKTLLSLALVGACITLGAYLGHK

CC(C)CC(C)(O)C#CC(C)(O)CC(C)C (configuration not stated)
active: [3] 16.7 µM
not listed: [18] | [19] | [20]
inactive: all other assays above

Cc1ccc(O)cc1
not listed: [13]
inactive: all other assays above

CC(=O)OCCC(C)C
not listed: [16] | [18] | [19] | [20]
inactive: all other assays above
